Data as given in PubChem BioAssay (Tox21).
“And” between values parts separate entries of the source, which are not always exact repeats. Identical values can stand only once. Results filed as inconclusive are left out. The source made the active and inactive calls. The call rests on the fitted dose curve; in most records, active means well fitted curve in the direction sought with a large enough effect in the repeat runs; inconclusive means weak or mixed curves; inactive means no such curve, though single readings can be large; an effect the other way counts as inactive or inconclusive.

How the values were obtained:
[1] = A CellTox Green Cytotoxicity Assay to monitor cytotoxicity in HEK293 cells - 8 hour (AID 1224884); further: nearly all actives have a fitted effect of over 35% in size; further: potency means the concentration at half of the fitted maximal effect
Method in brief: (§1)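 Fluorescence from a DNA-binding dye excluded by viable cells was measured repeatedly in the same HEK293 wells (600 cells/well) during continuous compound exposure at 37 C. Each assay gives one read point: 0, 8, 16, 24, 32 or 40 h.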

[2] = qHTS RealTime-Glo MT Cell Viability Assay in HepG2 cells - 16 hour (AID 1224885); further: nearly all actives have a fitted effect of over 50% in size; further: potency means the concentration at half of the fitted maximal effect
Method in brief: (§2)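 Cell number in HepG2 cultures estimated from NanoLuc luminescence generated by metabolic reduction of a prosubstrate by living cells. The homogeneous, nonlytic format allowed repeated reads at 0, 8, 16, 24, 32 and 40 h of compound exposure.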

[3] = qHTS RealTime-Glo MT Cell Viability Assay in HEK293 cells - 24 hour (AID 1224886); further: nearly all actives have a fitted effect of over 50% in size; further: potency means the concentration at half of the fitted maximal effect; on activity change, negative = cytotoxicity: top concentration of the series differs between compounds
Method in brief: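 Homogeneous bioluminescent viability format in HEK293 cells (600 cells/well). Following 5 h at 37 C/5% CO2, 23 nL compound was pintooled; the signal was measured repeatedly during 40 h incubation.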

[4] = qHTS RealTime-Glo MT Cell Viability Assay in HEK293 cells - 8 hour (AID 1224887); further: nearly all actives have a fitted effect of over 50% in size; further: potency means the concentration at half of the fitted maximal effect; on activity change, negative = cytotoxicity: top concentration of the series differs between compounds
Method in brief: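 Luminescence, which tracks viable cell number through reduction of the prosubstrate to a NanoLuc substrate, was read over continuous 37 C culture. Cells (600/well) were premixed with reagent and rested 5 h before 23 nL of compound in DMSO was pinned.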

[5] = A CellTox Green Cytotoxicity Assay to monitor cytotoxicity in HEK293 cells - 16 hour (AID 1224888); further: nearly all actives have a fitted effect of over 35% in size; further: potency means the concentration at half of the fitted maximal effect
Method in brief: as §1

[6] = A CellTox Green Cytotoxicity Assay to monitor cytotoxicity in HepG2 cells - 8 hour (AID 1224890); further: nearly all actives have a fitted effect of over 45% in size; further: potency means the concentration at half of the fitted maximal effect
Method in brief: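 Real-time cytotoxicity: fluorescence of a cell-impermeant cyanine dye binding DNA of dead HepG2 cells, measured repeatedly (0–40 h) during compound exposure at 37 C. Cells seeded 600/well with reagent, dosed after 5 h.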

[7] = qHTS assay to identify small molecule antagonists of the estrogen receptor alpha (ER-alpha) signaling pathway using the BG1 cell line in the presence of 0.1 nM 17-beta-estradiol - cell viability counter screen (AID 1259241); further: nearly all actives have a fitted effect of over 40% in size; further: potency means the concentration at half of the fitted maximal effect
Method in brief: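 Following 5 days in phenol red-free medium with charcoal-stripped serum, VM7Luc4E2 cells received test compounds alongside 0.1 nM 17beta-estradiol (final) at 37C for 22 hr. Live cells were then quantified via protease-substrate fluorescence.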

[8] = qHTS assay to identify small molecule antagonists of the androgen receptor (AR) signaling pathway using the MDA cell line in the presence of 0.5 nM R1881 - cell viability counter screen (AID 1259242); further: nearly all actives have a fitted effect of over 45% in size; further: potency means the concentration at half of the fitted maximal effect
Method in brief: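 Live-cell protease activity was measured by CellTiter-Fluor fluorescence after 30 min. Before that, MDA-kb2 MMTV-luciferase cells had 16 hr at 37C without CO2, exposed to test compounds and 0.5 nM R1881 final.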

[9] = qHTS RealTime-Glo MT Cell Viability Assay in HepG2 cells - 0 hour (AID 1224889); further: nearly all actives have a fitted effect of over 50% in size
Method in brief: as §2
On the % scale 0 is the no-effect control and ±100 the full control effect.

Cc1cc(Nc2ccc(O)cc2)ccc1N
inactive: Potency [1] | Potency [5] | Potency [6]
active: Potency [2] 48.8 µM | Potency [3] 24.4 µM | Potency [4] 21.8 µM | Potency [7] 27.2 µM | Potency [8] 48.3 µM

CCCC(CC)CCCCCCCN (stereo not drawn)
active: Potency [1] 50.2 µM | Potency [3] 56.3 µM
inactive: Potency [2] | Potency [6] | Potency [7] | Potency [8]

COc1ccccc1C=O
inactive: Potency [1] | Potency [2] | Potency [3] | Potency [4] | Potency [9] | Potency [6] | Potency [7] | Potency [8]

N[C@@H](CSSC[C@H](N)C(=O)O)C(=O)O
inactive: cytotoxicity increase [1] 26.5% [at 0.29 µM] | activity change, negative = cytotoxic [2] 0.777% [at 0.29 µM] | activity change, negative = cytotoxicity [3] 9.89% [at 0.29 µM] | activity change, negative = cytotoxicity [4] 16.3% [at 0.29 µM] | activity change [5] 14.4% [at 0.29 µM, hits give high values] | activity change, negative = cytotoxicity [9] 0.0589% [at 0.29 µM] | activity change, negative = cytotoxicity [7] 0.433% [at 0.349 µM] | viability change, negative = cytotoxic [8] -1.71% [at 0.349 µM]

CC(C)=C1CC[C@@H](C)CC1=O
inactive: Potency [1] | Potency [2] | Potency [3] | Potency [4] | Potency [5] | Potency [6] | Potency [7] | Potency [8]

COC(=O)[C@]1(C)CCC[C@@]2(C)[C@H]1CC=C1C=C(C(C)C)CC[C@@H]12
inactive: Potency [2] | Potency [3] | Potency [4] | Potency [7] | Potency [8]
active: Potency [1] 38.9 µM

COC(=O)C1=C(C)NC(C)=C(C(=O)OCCCN2CCC(c3ccccc3)(c3ccccc3)CC2)C1c1cccc([N+](=O)[O-])c1 (stereo not drawn)
active: Potency [3] 10.7 µM | Potency [4] 16.9 µM
inactive: Potency [1] | Potency [5] | Potency [9] | Potency [6] | Potency [7]

Cc1cccc(N(C)C)c1
inactive: Potency [1] | Potency [2] | Potency [3] | Potency [5] | Potency [9] | Potency [6] | Potency [7] | Potency [8]

C=CC(C)C#N (stereo not drawn)
inactive: Potency [1] | Potency [2] | Potency [3] | Potency [4] | Potency [5] | Potency [9] | Potency [6] | Potency [7] | Potency [8]

c1ccc(Nc2cccc3ccccc23)cc1
inactive: Potency [1] | Potency [2] | Potency [3] | Potency [5] | Potency [9] | Potency [6] | Potency [7] | Potency [8]

CCN(CC)c1ccc(N)cc1
inactive: Potency [1] | Potency [9] | Potency [6]
active: Potency [2] 50.3 µM | Potency [3] 22.5 µM | Potency [4] 20 µM | Potency [7] 17.7 µM | Potency [8] 17.7 µM

CN(C)CCN1CCOCC1
inactive: Potency [1] | Potency [3] | Potency [5] | Potency [9] | Potency [6] | Potency [7] | Potency [8]

C=C1C(C)(C)[C@@]2(Cl)C(Cl)[C@]1(Cl)C(Cl)(Cl)C2(Cl)Cl (stereo partly drawn)
active: Potency [4] 53.9 µM
inactive: Potency [9] | Potency [6] | Potency [7] | Potency [8]

CCOC(=O)[C@@](C)(N)Cc1ccc(O)c(O)c1
inactive: Potency [2] | Potency [3] | Potency [4] | Potency [8]

CC(=O)Oc1ccc(C2(c3ccc(OC(C)=O)cc3)Oc3ccccc3NC2=O)cc1
inactive: Potency [2] | Potency [3] | Potency [4] | Potency [9] | Potency [7] | Potency [8]

O=C(Oc1ccccc1)c1cccc(C(=O)Oc2ccccc2)c1
inactive: Potency [2] | Potency [5] | Potency [9] | Potency [7] | Potency [8]

C[C@]12CC[C@H]3C(=CCc4cc(O)ccc43)[C@@H]1CCC2=O
active: Potency [3] 43.6 µM
inactive: Potency [1] | Potency [5] | Potency [6] | Potency [7] | Potency [8]

c1ccc(Sc2ccccc2)cc1
inactive: Potency [2] | Potency [4] | Potency [5] | Potency [6] | Potency [7] | Potency [8]

C=CCCCCCCC=C
inactive: Potency [2] | Potency [3] | Potency [4] | Potency [9] | Potency [6] | Potency [7] | Potency [8]

O=C(NO)c1ccccc1
inactive: Potency [2] | Potency [9] | Potency [7] | Potency [8]

O=C=NCc1cccc(CN=C=O)c1
inactive: cytotoxicity increase [1] -1.28% [at 15.8 µM] | activity change, negative = cytotoxicity [3] 4.88% [at 15.8 µM] | activity change, negative = cytotoxicity [4] 1.79% [at 15.8 µM] | activity change [5] -10.6% [at 15.8 µM, hits give high values] | cytotoxicity increase [6] -0.221% [at 15.8 µM] | activity change, negative = cytotoxicity [7] -0.0453% [at 19 µM] | viability change, negative = cytotoxic [8] -0.671% [at 19 µM]

O=C(O)c1cccc(Cl)n1
inactive: Potency [2] | Potency [3] | Potency [4] | Potency [9] | Potency [6] | Potency [7] | Potency [8]

C1CC(COCC2CO2)CCC1COCC1CO1 (stereo not drawn)
inactive: Potency [3] | Potency [4] | Potency [5] | Potency [6] | Potency [7] | Potency [8]

COc1cccc(O)c1
inactive: Potency [1] | Potency [3] | Potency [4] | Potency [5] | Potency [9] | Potency [6] | Potency [7] | Potency [8]

CCCSS/C(CCO)=C(\C)N(C=O)Cc1cnc(C)nc1N
inactive: Potency [2] | Potency [4] | Potency [5] | Potency [6] | Potency [7] | Potency [8]

COc1cc(C(C)C)c2c(c1)S(=O)(=O)N(COc1cc(=O)n3cccc(OCCN4CCCCC4)c3n1)C2=O
inactive: cytotoxicity increase [1] -6.14% [at 15.8 µM] | activity change [5] 2.2% [at 15.8 µM, hits give high values] | activity change, negative = cytotoxicity [7] -4.33% [at 19 µM] | viability change, negative = cytotoxic [8] -2.69% [at 19 µM]

CC(C)C(=O)OCc1ccccc1
inactive: Potency [2] | Potency [7] | Potency [8]

C=C(C)C(=O)OCCC[Si](Cl)(Cl)Cl
inactive: Potency [2] | Potency [3] | Potency [5] | Potency [6] | Potency [7] | Potency [8]

CC(C)=CC1CC(C)CCO1 (stereo not drawn)
inactive: Potency [2] | Potency [3] | Potency [5] | Potency [9] | Potency [6] | Potency [7] | Potency [8]

Cc1cc2c(C(C)C)c(O)c(O)c(C=O)c2c(O)c1-c1c(C)cc2c(C(C)C)c(O)c(O)c(C=O)c2c1O
inactive: Potency [9] | Potency [6] | Potency [7]
active: Potency [3] 10.7 µM | Potency [5] 16.9 µM

c1cc(OCC2CO2)cc(OCC2CO2)c1 (stereo not drawn)
active: Potency [3] 24.4 µM
inactive: Potency [1] | Potency [4] | Potency [5] | Potency [9] | Potency [6] | Potency [7] | Potency [8]

Cc1ccc(N)cc1O
inactive: Potency [2] | Potency [4] | Potency [9] | Potency [6] | Potency [8]
active: Potency [7] 61.1 µM

CC(C)(c1cc(Br)c(OCCO)c(Br)c1)c1cc(Br)c(OCCO)c(Br)c1
active: Potency [3] 12 µM
inactive: Potency [1] | Potency [5] | Potency [6] | Potency [7]

C=CC(=C)CCC=C(C)C
inactive: Potency [1] | Potency [3] | Potency [4] | Potency [5] | Potency [9] | Potency [6] | Potency [7] | Potency [8]

COc1cc(C(=O)NS(=O)(=O)c2ccccc2C)ccc1Cc1cn(C)c2ccc(NC(=O)OC3CCCC3)cc12
inactive: Potency [2] | Potency [3] | Potency [4] | Potency [5] | Potency [9] | Potency [6] | Potency [7] | Potency [8]

O=C1Nc2ccc(Cl)cc2[C@@](C#CC2CC2)(C(F)(F)F)O1
active: Potency [3] 23.9 µM | Potency [4] 23.9 µM
inactive: Potency [9] | Potency [7] | Potency [8]

CCCCN(CCCC)CCC(O)c1cc2c(Cl)cc(Cl)cc2c2cc(C(F)(F)F)ccc12 (stereo not drawn)
inactive: Potency [1] | Potency [3] | Potency [4] | Potency [5] | Potency [9] | Potency [6] | Potency [7]

CC(O)C#CC(C)O (stereo not drawn)
inactive: Potency [1] | Potency [4] | Potency [5] | Potency [9] | Potency [6] | Potency [7] | Potency [8]

CCCCCCOc1ccc(O)cc1
inactive: Potency [1] | Potency [5] | Potency [7] | Potency [8]
active: Potency [3] 0.0617 µM | Potency [6] 24.5 µM

COc1ccc2sc(C(=O)Nc3nnn[nH]3)c(OC(C)C)c2c1
inactive: Potency [2] | Potency [4] | Potency [5] | Potency [9] | Potency [7] | Potency [8]

CCN=C1C=CC(=C(c2ccc(N(CC)CC)cc2)c2ccc(N(CC)CC)cc2)c2ccccc21
active: Potency [2] 19.4 µM | Potency [3] 7.71 µM | Potency [4] 17.3 µM | Potency [5] 19.4 µM | Potency [7] 24.2 µM | Potency [8] 2.71 µM

c1cc2c3c(c1)ccc1cccc(c13)C2
inactive: Potency [2] | Potency [3] | Potency [9] | Potency [7] | Potency [8]

CCOC(=O)N1CCC(=C2c3ccc(Cl)cc3CCc3cccnc32)CC1
active: Potency [3] 21.9 µM and 16.9 µM | Potency [4] 21.9 µM
inactive: Potency [5] | Potency [9] | Potency [6] | Potency [7] | Potency [8]

CCc1ccc(O)c(C(C)(C)C)c1
inactive: Potency [1] | Potency [3] | Potency [4] | Potency [5] | Potency [9] | Potency [7] | Potency [8]
active: Potency [6] 43.6 µM

CC(C)OC(=O)c1cc(C(=O)OC(C)C)cc([N+](=O)[O-])c1
inactive: Potency [5] | Potency [9] | Potency [7] | Potency [8]

COc1nccnc1CC(C)C
inactive: Potency [1] | Potency [3] | Potency [4] | Potency [5] | Potency [9] | Potency [6] | Potency [7] | Potency [8]

CNC(=O)c1cc(Oc2ccc(NC(=O)Nc3ccc(Cl)c(C(F)(F)F)c3)cc2)ccn1
inactive: Potency [5] | Potency [9] | Potency [6]
active: Potency [3] 3.38 µM | Potency [4] 4.25 µM | Potency [8] 26.6 µM
